This note sets out measurements from PubChem BioAssay AID463173 (ICCB-Longwood Screening Facility, Harvard Medical School, 2010).

Each structure is given as a SMILES string. Screen size: about 52,000 compounds; about 1,700 (3.3%) were called active. Rule as the data show it: active = survival mostly below about 52% (no sharp cut-off); inactive = mostly above about 56%. Only a selection was taken, and actives are over-represented in it overall.

The experiment concerns Wild type. Nature of the experiment: growth inhibition of S. aureus wild type versus tarO mutant, primary screen, teichoic acid synthesis inhibitors, RN4220, OD600 (AID 463173). Particulars: S. aureus RN4220 wild type/DeltatarO growth, OD600, 18 h, hits give low values, screened at 18.75 µg/mL (by protocol).
Regarding `O=C(c1[nH]c2ccccc2c1Sc1ccc(Cl)cc1)N1CCCCC1`, the survival is 48% (inactive).
Turning to `CC1=C(c2ccc(C(C)C)cc2)S(=O)(=O)N=C1N1CCC(C(=O)NCc2ccccc2)CC1`, the survival was -3% (active).
Take `COc1cccc(Cn2c(SCC(=O)N(C)c3ccccc3)nc3ccccc32)c1`: the survival was -6% (active).
`Clc1ccccc1-c1nnc(-c2ccccc2CNc2ccc(Br)cc2)o1`: the survival is 91% (inactive).
Regarding `Cc1ccc(Cl)cc1NC(c1ccc(F)cc1)c1nnc(-c2ccccc2)o1` (centres undefined), the survival is 117% (inactive).
As to `CCc1ccccc1NC(=O)Cn1nnc(C(=O)NCc2cccs2)c1N`, the survival is 96% (inactive).
As for `CCOc1ccc(C(=O)N(Cc2nc(-c3cccc(C)c3)no2)C(C)C)cc1`, the figure is 2% (active); as for `Cc1cccc(C)c1NC(=O)CSc1nc2ncccc2o1`, 63% (inactive); as for `CCOc1ccc(OCC)c(NC(=O)c2cnc(SC)nc2-c2ccccc2)c1`, 0% (active).
Take `CCN(CC)c1nc2c(S(=O)(=O)c3ccccc3)nnn2c2ccc(Cl)cc12`: the survival is 9% (active).
`CCn1c(CNc2cccc(Cl)c2)nnc1SCc1ccccc1`: the survival was 105% (inactive).
In the case of `Cc1ccc2nc(SCc3nc(-c4ccccc4C)no3)[nH]c2c1` it was 27% (inactive).
As for `COc1ccccc1C(=O)CC1(O)C(=O)N(CC(N)=O)c2ccccc21` (centres undefined), the figure is 65% (inactive).
In the case of `CCC(C)NC(=O)Cn1c(=O)n(-c2ccc(OC)c(OC)c2)c(=O)c2ccccc21` (centres undefined) it was 87% (inactive); in that of `CCOC(=O)c1c(NC(=O)/C=C/c2ccc(OCC)cc2)sc2c1CCC2`, 139% (inactive); in that of `CCN(Cc1ccccc1)S(=O)(=O)c1ccc(F)c(C(=O)Nc2cc(C)ccc2OC)c1`, 120% (inactive).
Take `O=C(O)CCC(=O)NC(c1ccccc1)c1ccccc1`: the survival is 108% (inactive).
In the case of `COc1ccccc1CNC(=O)CCC1N=C2c3ccccc3N=C(SCc3cccc(Cl)c3)N2C1=O` (centres undefined) it was 82% (inactive); in that of `O=C(Nc1ccc(F)c(F)c1)c1cc(S(=O)(=O)NC2CCCCCC2)ccc1F`, 53% (inactive).
`Cc1ccc(S(=O)(=O)Nc2cc3c(cc2N2CCOCC2)n(C)c(=O)n3C)cc1`: the survival was 80% (inactive).
As for `CCc1cccc(NC(=O)CSc2nncn3c2cc2sccc23)c1`, the figure is 73% (inactive); as for `O=c1cc(-c2ccc(F)cc2)nc(SCc2nc(-c3ccccc3Cl)no2)[nH]1`, 121% (inactive); as for `Cc1cn2c(=O)cc(COC(=O)c3cccc(NC(=O)c4ccc(C(C)(C)C)cc4)c3)nc2s1`, 101% (inactive).
As for `CCc1nnc(SCc2c(F)cccc2Cl)c2cc3sccc3n12`, the figure is 88% (inactive); as for `O=C(NC1CC(=O)N(c2ccc(F)cc2)C1)c1ccc(S(=O)(=O)N2CCCCC2)cc1` (centres undefined), 83% (inactive).
In the case of `CCCCOC(=O)c1c(C)oc2ccc(NS(=O)(=O)c3ccc(F)cc3C)cc12` it was 1% (active); in that of `CSc1nnc2c(n1)OC(c1cccc(O)c1Cl)Nc1ccccc1-2` (centres undefined), 71% (inactive); in that of `Cn1c(=O)n(C)c2cc(N3CCOCC3)c(NC(=O)c3ccc(C(C)(C)C)cc3)cc21`, 75% (inactive).
`Cc1cc(=O)[nH]c2nnc(SCc3c(F)cccc3Cl)n12`: the survival is 140% (inactive).
